PubChem BioAssay (NCI)
Where “and” joins values, the source holds several entries; their conditions need not be identical. Identical values can stand only once. Compounds without any hit were thinned out: in the full panel of roughly 83,000, 20% have a hit.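 How to read the values: 0–100, growth inhibition (40 = 60% inhibited); 0, no net growth; -100 to 0, cell death (-40 = 40% of starting cells died; -100 = all dead).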 Unmarked numbers belong to inactive results. Calls of active or inactive are those of the source. How the source made its calls: active means growth percent below 10; inactive means the rest.

Test system: MDA-MB-468 breast
Test: NCI-60 one-dose screen, 48 h (100 = growth as untreated, 0 = no growth, -100 = all killed)
Conditions: 10 µM unless noted

SMILES | growth
CCNC(=O)c1ccc2c(c1)nc(-c1ccc(Cl)cc1)n2-c1cc(C(C)(C)C)[nH]n1 | 32.8%
Cc1[nH]c(-c2cc(N)ccc2Cl)c2c1C(=O)CCCC2 | -5.42% (active)
Cc1cc2nc(C(Cl)Cl)nc(-c3ccco3)n2n1 | -34% (active)
O=c1c(-c2nc3ccccc3[nH]2)cc2ccccc2n1Cc1cn(Cc2ccccc2Cl)nn1 | 14.1%
CC[C@H](CC[C@@H](C)[C@H]1CC[C@H]2[C@@H]3CC=C4C[C@@H](O)CC[C@]4(C)[C@H]3CC[C@]12C)C(C)C | 98.7% and 91.8%
COc1ccc(-c2nc(SCC(=O)Nc3nc4ccc(C)cc4s3)[nH]c(=O)c2C#N)cc1OC | 100%
CN1C(=O)CNC(=O)[C@H](NC(=O)c2nc3ccccc3cc2O)CSSC[C@H]1C(=O)NCCc1nc2ccccc2cc1O | 16%
CCCCCCCCCCCC(=O)NCCC[N+](C)(C)CC(=O)[O-] | 86.9%
COc1ccc(NC2=C(Br)C(=O)C(C)=C(C)C2=O)cc1OC | -66.6% (active)
O=C(/C=C/c1cccc(Br)c1)c1ccccc1 | 84.9%
O=C1NN(c2ccccc2)C(c2cccnc2)=N/C1=C\c1cccnc1 | 90%
O=[N+]([O-])c1ccc(C(Br)c2ccc([N+](=O)[O-])cc2)cc1 | 112%
COc1ccc(/C=N\NC(=O)CN2CCN(c3cc4c(cc3F)c(=O)c(C(=O)N/N=C/c3ccc(OC)cc3)cn4C3CC3)CC2)cc1 | 84.3%
CCOC(=O)c1c(C)nn(CC(O)c2ccccc2)c1NC(=O)Nc1cccc(F)c1 (stereo not given) | 82.6%
O=S(=O)(NCCNc1nccc(-n2cnc3ccccc32)n1)c1ccc(Cl)cc1 | 101%
COc1ccc(/C=C2/C(=O)Nc3cc(Cl)c(-c4csc(N)n4)cc32)cc1 | 0.87% (active)
CC(C)(C)CC(C)(C)Nc1c(-c2ccc3c(c2)OCO3)nc2cnccn12 | 95.2%
O=C1NC(=O)c2c1c1c3ccccc3ccc1c1[nH]c3ccccc3c21 | 7.32% (active)
Cc1ccc(-c2cc3nc(C(Cl)Cl)nc(-c4ccccc4)n3n2)cc1 | -16.4% (active)
COc1ccc(-c2cnc(-c3ccc(F)cc3)[nH]2)cc1 | 90.3%

SMILES | growth
CC(=O)N1N=C(c2ccc(C)cc2)CC1c1ccc(Oc2ccc(Br)cc2)cc1 (stereo not given) | 75%
CCN(CC)CCNc1nc2ccccc2c2c(=O)c3cc(Cl)ccc3sc12 | 56.2%
COCCCNC1=C(C#N)C(=O)NC(c2cccs2)S1 (stereo not given) | 93.8%
O=C1CC23OC4ON=C(Br)C4C2C(O)c2ccccc2N13 (stereo not given) | 106%
CN(C)c1ccc(/C=N/NC(=O)CSc2nc3sc4c(c3c(=O)n2-c2ccccc2)CCCCC4)cc1 | 26.2%
CCN(CC)Cc1cc(Nc2ccnc3cc(Cl)ccc23)ccc1OC | 93.6%
Cc1sc2ncnc(Sc3nc4ccccc4[nH]3)c2c1C | -86.6% (active)
COc1cccc(Nc2nccc(Nc3ccc4[nH]ncc4c3)n2)c1 | -45.5% (active)
COc1cc(/C=C/c2cc(/C=C/c3ccc(O)c(OC)c3)nc(N)n2)ccc1O | -35% (active)
CN1CCN(CCCOc2ccc3nc(Nc4cc(Cl)cc(Cl)c4)ccc3c2)CC1 | -74.4% (active)
CC[C@H](Nc1ncnc2nc[nH]c12)c1nc2cccc(CC(=O)c3ccc(C(=O)NO)cc3)c2c(=O)n1-c1ccccc1 | 60.8%
Cc1ccc2oc3nc(C)c(C(=O)NCc4ccccc4)cc3c(=O)c2c1 | 96.7%
Cc1ccc(S(=O)(=O)NCCCNc2nc(Nc3ccc(N4CCN(C)CC4)cc3)nc3ccsc23)cc1 | 12.3%
NS(=O)(=O)c1cccc(Nc2nc(SCC(=O)c3ccc(Cl)cc3)nc3c2CCC3)c1 | 79.8%
CCCCCCCCCCCCCCCC[N+]1(C)CCCC1c1cccnc1 (stereo not given) | -15.8% (active)
Nc1n[nH]c(-c2cc(Cl)ccc2O)c1-c1ccccc1 | 83.5%
O=[N+]([O-])C=C(c1ccccc1)c1ccccc1 | -4.43% (active)
CC1Cc2ccccc2N1NC(=O)c1ccc(Cl)c(S(N)(=O)=O)c1 (stereo not given) | 94.8%
CCCc1nc(C(C)(C)O)c(C(=O)O)n1Cc1ccc(-c2ccccc2-c2nn[nH]n2)cc1 | 112%
O=C1C=C(O)C(=O)C=C1O | 115%
